Measurements taken from PubChem BioAssay (NCI).
This is part of a sample that, as a whole, favours compounds with a hit. Of some 83,000 tested, about 20% had one in any assay.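 96-well plates, one dose, 48 hours. Percent growth reported; active if below 10.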 Unmarked numbers belong to inactive results. The source made the active and inactive calls.

Columns and labels:
Experiment in all cases: NCI-60 one-dose screen, 48 h (100 = growth as untreated, 0 = no growth, -100 = all killed)
Settings in all cases: 10 µM unless noted
[1] = test system: SR leukemia
[2] = test system: RPMI-8226 leukemia
[3] = test system: OVCAR-8 ovarian
[4] = test system: OVCAR-5 ovarian
[5] = test system: OVCAR-4 ovarian
[6] = test system: SK-OV-3 ovarian
[7] = test system: IGROV1 ovarian
[8] = test system: HS 578T breast
[9] = test system: NCI/ADR-RES ovarian

| Structure (SMILES) | growth [1] | growth [2] | growth [3] | growth [4] | growth [5] | growth [6] | growth [7] | growth [8] | growth [9] |
| --- | --- | --- | --- | --- | --- | --- | --- | --- | --- |
| N#Cc1cccc(CN2CCC3=C(C2)C(=O)N(Cc2ccc(Cl)cc2)C2=NCCN23)c1 | 32.9% | 17% | 20.2% | 38.6% | 20.4% | 27.8% | 54.4% | 45.5% | 13.5% |
| O=C(CSc1nc2ccccc2c(=O)n1-c1ccccc1)Nc1cccc(C(=O)/C=C/c2ccccc2)c1 | 77.5% | 6.02% (active) | 84% | 96.6% | 94% | 103% | 95.4% | 92.5% | 96.8% |
| COc1cc(-c2nc(SC(C)C)n(C(C)C)c(=O)c2C#N)ccc1OCc1ccccc1 | 39.9% | 78.4% | 77% | 93.2% | 4.7% (active) | 103% | 67.1% | 70.1% | 76% |
| COc1cc2oc(-c3cccc(C(=O)N[C@@H](CC(C)C)C(=O)OC(C)(C)C)c3)cc(=O)c2c(OC)c1OC | 42.1% | 37.4% | 49.3% | 93% | 69.6% | 111% | 71.5% | 56.9% | 49% |
| Cc1cccc(/C=C/C(=O)Nc2ncc(Cc3cccc(C)c3)s2)c1 | 6.46% (active) | 19.1% | 24.3% | 40.6% | 45.6% | 30% | 32.5% | 14.2% | 18.3% |
| C=CC(=O)N1CC=C(c2cc3c(N[C@H](C)c4ccccc4)ncnc3[nH]2)CC1 | 66.7% | 85.8% | 85.8% | 37.5% | 71.9% | 47.4% | 6.95% (active) | 39.9% | 89.5% |
| CN(C)CCN(C)c1ccc2ncc(C#Cc3cncc(C(=O)Nc4ccc(CN5CCN(C)CC5)c(C(F)(F)F)c4)c3)n2n1 | -17.4% (active) | -33.9% (active) | 63.6% | 91.5% | -0.365% (active) | 118% | 45.5% | 59.9% | 37.1% |
| COc1ccc(/C=C/C(=O)c2cc(S(N)(=O)=O)c(OC)cc2OC)cc1 | 23.4% | 60.9% | 93% | 98.3% | 103% | 97.2% | 81.8% | 89.1% | 85.8% |
| Cn1ccnc1C(=O)/C=C/c1ccc(NC(=O)c2ccc(F)cc2)cc1 | 8.3% (active) | 10.6% | 65% | 41.2% | 37.1% | 67.2% | 34.7% | 54.4% | 27.5% |
| O=C(CSc1nc2ccccc2c(=O)n1-c1ccccc1)Nc1ccc(-c2nc3ccc([N+](=O)[O-])cc3[nH]2)cc1 | 20.9% | 67.2% | 75.5% | 86.1% | 88.6% | 106% | 57.9% | 77.1% | 75.3% |
| Cc1cc(C)cc(C(=O)Nc2cccc(C#Cc3cccc4[nH]nc(N)c34)c2)c1 | 4.43% (active) | 47.4% | 53.3% | 73.9% | 80.7% | 95.7% | 64.6% | 75.7% | 59.8% |
| C=C(C=O)[C@@H]1CC[C@]2(C)[C@H](C(=O)C=C3[C@H]4C[C@](C)(C(=O)OC)CC[C@]4(C)CC[C@]32C)[C@@]1(C)CCC#N | -9.31% (active) | -16.5% (active) | 13.5% | -25.7% (active) | 20.6% | 102% | 2.58% (active) | -2.47% (active) | -24.3% (active) |
| C#Cc1nc(C(=O)NCCC(=O)Nc2ccc(NC(=O)c3ccc(/C=C/C(=O)c4nccn4C)cc3)cc2)cs1 | 0.901% (active) | -33% (active) | 22.3% | 50.9% | 61.8% | 86.3% | -25.5% (active) | 86.7% | 49.2% |
| Cc1ccc(N2C(=O)/C(=C/C=C/c3ccco3)SC2=S)cc1 | 56.6% | 75.3% | 99.2% | 103% | 92.4% | 107% | 103% | 96.2% | 97.6% |
| COCCNc1ccc2ncc(C#Cc3cncc(C(=O)Nc4ccc(CN5CCN(C)CC5)c(C(F)(F)F)c4)c3)n2n1 | -6.69% (active) | -26.7% (active) | -5.34% (active) | 3.94% (active) | -10.6% (active) | -63% (active) | -12% (active) | -33.9% (active) | 43.9% |
| Cc1cc(C)c(N2C(=O)CC(Nc3ccc(Cl)cc3Cl)C2=O)c(C)c1 (configuration not stated) | 97.5% | 99.9% | 101% | 100% | 102% | 108% | 104% | 95.8% | 107% |
| Nc1nc(-c2cccc([N+](=O)[O-])c2)c(N=Nc2ccc([N+](=O)[O-])cc2Cl)s1 | 5.91% (active) | -6.23% (active) | 7.59% (active) | 21% | 16.3% | -11% (active) | 30.6% | -4.26% (active) | 6.4% (active) |
| COc1ccc([C@@H]2[C@@H](O)C(=O)N2c2cc(OC)c(OC)c(OC)c2)cc1F | 8.72% (active) | 21.5% | -5.69% (active) | 31.5% | 63.2% | 28.3% | 18.9% | -2.79% (active) | -6.67% (active) |
| CC1=N[C@@H]2CN(C(=O)OC(C)(C)C)C[C@@H]2n2c1cc1ccccc1c2=O | 99.9% | 101% | 101% | 107% | 107% | 92.5% | 107% | 101% | 100% |
| Cc1ccc(C(=O)NN2C(=O)/C(=C/C=C/c3ccco3)SC2=S)cc1 | 84.5% | 102% | 99.7% | 100% | 92.8% | 107% | 98.4% | 96.5% | 97.5% |
| COC(=O)C[Se]C(=O)Cc1c(C)n(C(=O)c2ccc(Cl)cc2)c2ccc(OC)cc12 | 16.4% | 90.8% | 41.4% | 15.4% | 40.6% | 118% | 16.8% | 29.8% | 9.78% (active) |
| COc1cc2nc(Cl)nc(Nc3cccc(C4=Nc5c(N)nc(N)nc5NC(c5ccccc5)C4)c3)c2cc1OC (configuration not stated) | -1.18% (active) | 49% | 67.2% | 110% | 96.7% | 121% | 86.7% | 96.4% | 94.1% |
| O=C1/C(=C/C=C/c2ccco2)SC(=S)N1c1ccccc1 | 43.8% | 53.6% | 66.4% | 88% | 90.9% | 110% | 44.3% | 102% | 51.2% |
| COc1ccc([C@H]2[C@H](O)C(=O)N2c2cc(OC)c(OC)c(OC)c2)cc1F | 9.35% (active) | 26.9% | -15% (active) | 27.7% | 67.7% | 30.1% | 19.2% | 3.89% (active) | 8.51% (active) |
| Cc1ccc(NC(=O)N[C@@H](Cc2cc(F)cc(F)c2)C(=O)NC2C(=O)N3C[C@H](O)C[C@H]3C(=O)N3CCCC[C@H]3C(=O)N[C@@H](CO)C(=O)N3C[C@H](C)C[C@H]3C(=O)O[C@H]2C)c(F)c1 (some centres not stated) | 40.6% | 17.6% | 44.1% | 43.8% | 29.8% | 33.7% | 60.6% | 40.1% | 107% |
| COc1cc(Nc2c(C#N)cnn3cc(-c4cnn(CC(C)(C)O)c4)cc23)ccc1Cl | 24.3% | 40.2% | 46.9% | 43.8% | 42.6% | 4.19% (active) | 4.87% (active) | 61.9% | 46.5% |
| C=C1CC[C@@H]2[C@](C)(CO)[C@H](O)CC[C@@]2(C)[C@@H]1C/C(O)=C1\CCOC1=O | 83.6% | 83.8% | 98.5% | 120% | 94.7% | 113% | 107% | 92.3% | 98% |
| O=C1/C(=C/C=C/c2ccco2)SC(=S)N1C1CCCCC1 | 82.2% | 100% | 97.4% | 94% | 95.3% | 104% | 101% | 101% | 99% |
